Screening data: PubChem, National Center for Advancing Translational Sciences (NCATS)
D3 ag: D3 dopamine receptor (human) agonism; AID 652048; P35462; 410,000 compounds, 0.58% hits; D3R DiscoveRx beta-arrestin cells, luminescence, 90 min; max activation, %; in the data active = max activation above about 30%
Target sequence (P35462 whole entry, looked up): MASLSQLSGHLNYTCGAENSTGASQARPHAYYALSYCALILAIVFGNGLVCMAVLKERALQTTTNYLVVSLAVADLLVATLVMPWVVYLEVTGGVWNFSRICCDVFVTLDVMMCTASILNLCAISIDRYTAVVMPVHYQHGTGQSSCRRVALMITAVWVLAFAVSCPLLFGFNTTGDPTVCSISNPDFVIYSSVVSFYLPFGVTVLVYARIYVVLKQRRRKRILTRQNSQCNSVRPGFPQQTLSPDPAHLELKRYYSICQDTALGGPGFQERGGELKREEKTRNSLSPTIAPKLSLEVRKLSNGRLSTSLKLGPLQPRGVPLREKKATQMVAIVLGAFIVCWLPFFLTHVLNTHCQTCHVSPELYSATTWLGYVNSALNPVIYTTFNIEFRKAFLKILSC
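Agonist mode: compounds and dopamine controls were applied to plated cells for 90 min at 37 degrees C after an overnight attachment at 1500 cells/well. Luminescent read-out followed 30 - 60 minutes at room temperature with DiscoveRx detection reagent.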
LDHA block: inhibitors of human lactate dehydrogenase A | P00338 | purified LDHA, NADH/diaphorase-resazurin fluorescence; stronger effect = lower value | activity change, % (values are at about 110 or 230 µM) | 480,000 compounds, 0.15% hits | AID 1347041; in the data active = activity change below about -30%; inconclusive = mostly about -25% to -30%
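Human LDH5 at 2 nM final in Tris HCl pH 7.4 with 0.06 mM NADH and 0.2 mM pyruvate, reacted 5 minutes at room temperature. Remaining NADH coupled via diaphorase/resazurin; resorufin fluorescence read at 0 and 20 minutes, normalized to enzyme-free and DMSO wells.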
Akt phos inh: inhibitors of Akt phosphorylation; Neuro2A IGF-stimulated pAkt S473 HTRF, 20 min; stronger effect = lower value; activity change, % for hits at 50 µM; 360,000 compounds, 0.32% hits; in the data active = activity change below about -80%; inconclusive = mostly about -51% to -80%
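Neuro2A cells (4,500/well, DMEM with 0.5% FBS) were treated with compound at a single 50 µM final concentration, stimulated with 6 nM IGF for 20 min at 37 °C, and lysed. Phospho-Akt Ser473 was read by HTRF as 665/615 ratio ×10^4.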
DRD3 antagonist: antagonists of human D3 dopamine receptor; max response, negative = inhibition, %; AID 652054; 360,000 compounds, 2.5% hits; D3R cells, DiscoveRx beta-arrestin luminescence, antagonist mode; stronger effect = lower value; in the data active = max response below about -50%; inconclusive = no clear call, values can overlap the other calls
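Cells expressing the human receptor were seeded at 1500 cells/well, incubated overnight at 37 degrees C in 5% CO2, then exposed to library compounds with dopamine controls for 90 minutes at 37 degrees C before luminescent detection.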
PI4K2A block: blocks human PI4K2A kinase activity; purified PI4K2A, ADP-Glo luminescence, 1 h; stronger effect = lower value; activity change, negative = inhibition, % at 76.9 µM; 420,000 compounds, 0.13% hits; in the data active = activity change below about -50%; inconclusive = mostly about -30% to -49%
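In this quantitative HTS, ADP production by PI4K2A was quantified luminescently after 1 h at ambient temperature; 100 microM adenosine served as plate-quality control.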
RGS4 inh: blocks human RGS4-accelerated GTP hydrolysis; 390,000 compounds, 0.039% hits; Potency, µM (series often up to 114 µM), most hits filed as inhibitors; Transcreener GDP fluorescence polarization, RGS4-accelerated GTP hydrolysis; P49798; active = well fitted inhibition curve with a large enough effect; inconclusive = small, poorly fitted or top-dose-only effect; inactive = no such curve, though single readings can be large or run the other way; note: nearly all actives have a fitted effect of over 75% in size
Target sequence (P49798 whole entry, looked up): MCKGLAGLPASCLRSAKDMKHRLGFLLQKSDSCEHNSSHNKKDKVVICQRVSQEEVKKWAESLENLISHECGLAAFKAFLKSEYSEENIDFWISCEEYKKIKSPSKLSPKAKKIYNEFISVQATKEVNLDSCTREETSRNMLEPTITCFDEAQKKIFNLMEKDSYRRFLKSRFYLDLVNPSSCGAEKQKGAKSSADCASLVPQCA
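MLSMR compounds (23 nl, pin-transferred) preincubated 10 min at room temperature with a 500nM (2x) first reagent, then RGS4 at 900nM (2x) plus Transcreener GDP mix added; fluorescence polarization (620/688 nm) read before and after 90 min at 30 °C.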
Hits are given with their value; – = inactive; ? = inconclusive; · = no result shown. Shown are actives, neighbours in structure and some others; about 2.8% of the full set was active somewhere.

SMILES | D3 ag | LDHA block | Akt phos inh | DRD3 antagonist | PI4K2A block | RGS4 inh
Cc1[nH]c(=O)[nH]c(=O)c1S(=O)(=O)N1CCCC(C(=O)N2CCN(c3ccccc3Cl)CC2)C1 (configuration not stated) | – | – | -124% | – | – | –
Nc1c(C(=O)NCc2ccco2)c2nc3ccccc3nc2n1CCc1ccc(F)cc1 | – | – | – | -62.9 | ? | ?
O=C(O)/C(=C/C=C\c1ccccc1)NC(=O)c1ccc(Br)o1 | · | – | · | · | · | ·
COc1ccc(Cl)cc1NC(=O)CCc1ncc(-c2ccccc2F)o1 | · | – | · | · | · | ·
O=C(Oc1ccc(Cl)c2cccnc12)c1cccnc1 | – | – | – | -70 | – | –
O=C(CCN1C(=O)/C(=C/c2cccs2)SC1=S)Nc1ccccc1O | – | – | – | – | – | –
Cn1cc(CNCc2ccccc2OCC(O)CN2CCc3ccccc3C2)cn1 (configuration not stated) | – | – | – | -71 | – | –
Cc1oc2cc(OCC(=O)NC(C)c3cccs3)ccc2c(=O)c1Oc1ccccc1 (configuration not stated) | · | – | · | · | · | ·
Cc1ccc(S(=O)(=O)N(C)c2ccc(NS(C)(=O)=O)cc2)cc1 | – | – | -120% | – | – | –
COc1ccc(/C=N/Nc2nnc(C)n2N)cc1OC | – | – | – | – | ? | –
FC(F)(F)Oc1ccccc1C(c1nnnn1Cc1ccccc1)N1CCN(C/C=C/c2ccccc2)CC1 (configuration not stated) | – | – | – | -65.6 | – | ·
CC(=O)N1CCN(C(=O)c2cc3c(s2)CCCC3)CC1 | – | – | – | – | – | –
COc1ccc(NC(=O)CSCc2ccc(Cl)cc2)c(OC)c1 | · | – | · | · | · | ·
O=C1c2ccccc2C(=O)C1c1ccc(Cl)cc1 | – | – | – | – | – | –
O=C(Cn1cnc2ccccc2c1=O)OCC(=O)c1ccccc1 | · | – | · | · | · | ·
CCC(=O)OCCNc1cc(Sc2nc3ccccc3[nH]2)c2nonc2c1[N+](=O)[O-] | – | – | – | -115.9 | – | ?
COc1cccc(C(=O)N2CCN(C(=O)c3cccs3)CC2)c1OC | – | – | -111.8% | – | – | –
Nc1ncnc2c1ncn2[C@H]1C[C@H](O)[C@@H](CO)O1 | – | – | – | – | ? | –
CSc1ccc(C(=O)C2CCCN(C(=O)Cn3cnnn3)C2)cc1 (configuration not stated) | – | – | – | – | – | –
CCOc1cc(/C=C2/NC(=O)NC2=O)cc([N+](=O)[O-])c1O | – | – | – | -86 | – | –
COc1ccc(COCC(O)CN2CCc3ccccc3C2)cc1OC (configuration not stated) | – | – | – | -61 | – | –
c1ccc(N2CCN(c3ncnc4scc(-c5cccs5)c34)CC2)cc1 | 51 | – | – | – | – | –
C/C(=N\NC(=S)N/N=C(\C)c1ccccc1)c1ccccc1 | · | – | · | · | · | ·
O=c1[nH]c(CSc2nnc(NCCCN3CCOCC3)s2)nc2cc(Cl)ccc12 | – | – | – | -63.1 | – | –
Cc1cccc(NC(=O)C(C#N)=C2CCCCC2)c1 | · | – | · | · | · | ·
SMILES | D3 ag | LDHA block | Akt phos inh | DRD3 antagonist | PI4K2A block | RGS4 inh
CCC(CC)NC(=O)COC(=O)Cc1nn(C)c(=O)c2ccccc12 | · | – | · | · | · | ·
CCN(CC)C(=O)c1[nH]cnc1C(=O)NCc1ccccc1 | – | – | – | -54.0 | – | –
CCCn1cnc2c1c(=O)n(Cc1csc(C(C)C)n1)c(=O)n2C | · | – | · | · | · | ·
Cc1cc(C(=O)OC(C)C(=O)N2CCCCCC2)c2ccccc2n1 (configuration not stated) | · | – | · | · | · | ·
CCOC(=O)C1CCN(CC(=O)N2CCc3ccccc32)CC1 | – | – | – | -74 | – | –
COc1cc2cc(NC(C)=O)cc(NCc3ccccc3)c2cc1OC | – | – | – | ? | – | –
Cc1ccc(NCN2C(=O)C(=O)c3ccccc32)nc1 | – | – | – | -64 | – | –
COc1cc(OC)cc(C(=O)Oc2cccc3ccccc23)c1 | · | – | · | · | · | ·
Cc1cc(C)cc(NC(=O)CN(C)S(=O)(=O)c2cnc[nH]2)c1 | – | – | -116.1% | – | – | –
Nc1nc(Cl)nc2c1ncn2[C@H]1C[C@H](O)[C@@H](CO)O1 | – | – | · | -80.3 | – | –
CCCCn1c(N)c(N(CCOC)C(=O)Cn2c(=O)oc3ccccc32)c(=O)[nH]c1=O | 95 | – | – | – | – | –
Cc1cc(C)c2nc(NC(=O)c3ccc(OCC4CCCO4)cc3)sc2c1 (configuration not stated) | – | – | – | – | – | –
CCN1CCN(CC2CC3C=CC2C3)CC1 (configuration not stated) | – | – | – | – | – | –
Cc1ccc(-c2nn(-c3cccc(F)c3)cc2CN2CCN(c3ccccn3)CC2)o1 | – | – | – | -70 | – | ?
CCCCCCCCCCCCCCCC(=O)OCC(COC(=O)CCCCCCCCCCCCCCC)OC(=O)CCCCCCCCCCCCCCC | – | · | · | · | · | ·
CC(C)N(C(=O)c1ccc(I)cc1)C(C)C | · | – | · | · | · | ·
O=C(CSc1nc(=O)n(Cc2ccncc2)c2c1CCC2)Nc1cccc(Cl)c1 | · | – | · | · | · | ·
N#C/C(=C\c1ccc(-c2cccc(Cl)c2)o1)C(=O)Nc1cccc2cccnc12 | – | – | – | -51 | – | ?
COc1cc(C(=O)OCCN2CCCCC2)ccc1O | – | – | – | -57.8 | – | –
O=C(NCCCN1CCN(c2ccccc2)CC1)Nc1ccccc1C(F)(F)F | 30.4 | – | – | ? | – | –
CCC1(C)Cc2ccccc2-c2nc(NN)[nH]c(=O)c21 (configuration not stated) | – | – | – | – | – | –
CCCNc1c(NC(=O)c2ccc(CC)cc2)c(=O)oc2ccccc12 | · | – | · | · | · | ·
Cc1ccc(SCCN2CCN(Cc3ccccc3)CC2)cc1 | – | -30.9 | – | ? | – | –
COc1cccc(NC(=O)C2(C)CCN2C(=O)CCc2ccc(Cl)cc2Cl)c1 (configuration not stated) | – | – | – | -60 | – | ·
CC(CCc1ccc(O)cc1)NCC(O)c1ccc(O)cc1 (configuration not stated) | 59 | · | · | · | · | ·
SMILES | D3 ag | LDHA block | Akt phos inh | DRD3 antagonist | PI4K2A block | RGS4 inh
O=C(NCCCN1CCN(c2ccccc2F)CC1)c1ccc2nc(Cc3ccccc3)oc2c1 | – | – | · | · | – | –
O=C(NCc1cccnc1)/C(=C\c1ccc(-c2ccc(Br)cc2)o1)S(=O)(=O)c1ccccc1 | – | – | – | -89 | – | ?
O=C(O)c1cc2nc3c(c(C(F)(F)F)n2n1)CCc1ccccc1-3 | – | – | -113.8% | – | – | –
COc1ccc(OCC(=O)NCC(c2ccc(OC)cc2)N2CCOCC2)cc1 (configuration not stated) | – | – | · | · | – | –
CCCn1c(C)cc(C(=O)COC(=O)c2c(C)nn(Cc3ccc(C)cc3)c2Cl)c1C | · | – | · | · | · | ·
Cc1ccc(Nc2nc(C(=O)OCC(=O)c3ccc(C)cc3)cs2)cc1 | · | – | · | · | · | ·
